FGF22 binding – shifts melting point of recombinant human FGF22; Q9HCT0; recombinant FGF22 thermal shift, SYPRO orange fluorescence; percent of sucrose octasulfate shift, DMSO zero; activity (Tm shift, normalised), % at 9.99 µM; actives 1.5% (n = 340,000);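 active = mean Tm shift, scaled 0 neutral to 100 positive control, at about 1.3% or above, every replicate too, limit read from the data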
Target sequence (Q9HCT0 whole entry, looked up): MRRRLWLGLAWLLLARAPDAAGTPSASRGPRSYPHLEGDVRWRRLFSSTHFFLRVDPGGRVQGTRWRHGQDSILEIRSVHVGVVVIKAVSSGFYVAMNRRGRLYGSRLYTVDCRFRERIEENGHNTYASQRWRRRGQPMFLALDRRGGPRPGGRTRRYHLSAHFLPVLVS
SIRT5 block – sirtuin-5 (human) deacylase inhibition; Q9NXA8; Purified SirT5, succinyl-peptide AMC, trypsin-coupled fluorescence; inhibition, % at 15 µM; actives 1.1% (n = 330,000); in the data active = inhibition above about 15%
Target sequence (Q9NXA8 whole entry, looked up): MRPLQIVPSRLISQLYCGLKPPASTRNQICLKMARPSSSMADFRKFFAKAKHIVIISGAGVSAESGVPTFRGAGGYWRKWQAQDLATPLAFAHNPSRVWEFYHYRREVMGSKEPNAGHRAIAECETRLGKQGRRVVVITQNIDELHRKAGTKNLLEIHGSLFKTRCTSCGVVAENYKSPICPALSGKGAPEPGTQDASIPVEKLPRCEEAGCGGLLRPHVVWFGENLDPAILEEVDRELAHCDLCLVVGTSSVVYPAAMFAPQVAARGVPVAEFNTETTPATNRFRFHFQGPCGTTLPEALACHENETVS
INS-1E GSIS act – GLuc luminescence reporter in INS-1E cells, primary screen for activators of glucose-dependent secretion of insulin | INS-1E GLuc reporter insulin secretion, 2-3 h | activation, % at 16.6 µM | actives 0.61% (n = 370,000);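 active = lowest replicate activation of at least 40%, so every replicate reaches that level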
ERAP1 inh – inhibitors of human ERAP1 aminopeptidase; Q9NZ08; recombinant ERAP1, Leu-AMC fluorescence, 60 min; inhibition, % at 10.7 µM; actives 0.15% (n = 340,000);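 active = mean replicate inhibition of at least 30%, or all replicates individually reaching that 30% level; inactive = mean below 30% and not every replicate reaching it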
CASP6 VEID inh – caspase-6 (human) enzyme inhibition; purified caspase-6, Z-VEID-R110 cleavage fluorescence; P55212; inhibition, % at 12.5 µM; actives 0.53% (n = 350,000); AID 686996;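 active = mean inhibition across replicates at least about 35%, with every replicate also reaching that limit, limit read from the data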
A number is an active result; - = inactive; . = no result shown; + = active, no number. Hits are enriched below; roughly 3.3% of the tested compounds scored in any of these assays.

SMILES	FGF22 binding	SIRT5 block	INS-1E GSIS act	ERAP1 inh	CASP6 VEID inh
CC(=O)Nc1ccc(S(=O)(=O)/N=C2/NC(=O)/C(=C\c3ccco3)S2)cc1	-	15	-	-	65
C[C@@H]1CN([C@H](C)CO)C(=O)CCCn2cc(nn2)CO[C@@H]1CN(C)C(=O)OCc1ccccc1	.	.	-	.	.
N#Cc1cnn2c(C(F)(F)F)cc(-c3ccccc3)nc12	-	-	44	-	-
CCOC(=O)c1ccc(NC(=S)Nc2cccc(C)n2)cc1	.	.	48	.	.
C[C@@H]1CN([C@H](C)CO)C(=O)c2cc(C#CC(C)(C)O)cnc2O[C@@H]1CN(C)C(=O)C1CCC1	-	-	-	-	-
COc1ccc(/C(C)=N/NC(=O)Cn2nc([N+](=O)[O-])cc2C)cc1	-	-	51.0	-	-
COc1cc(CCNC2=CC(=O)c3ncccc3C2=O)ccc1O	-	-	-	-	91
O=C(C[C@H]1C=C[C@H](NC(=O)Nc2ccccc2)[C@@H](CO)O1)NCc1cccc(F)c1	-	-	-	-	-
Nc1ccc2cc3ccccc3cc2c1	-	.	-	-	-
COc1cc2ccc(CC(=O)O)cc2cc1OC	-	.	77	-	-
O=C(N/N=C/c1ccccn1)c1ccncc1	-	-	-	-	-
CCOC(=O)C1=NS(=O)(=O)NC(C)=C1	-	-	-	-	35.5
O=C(O)COc1ccc2c3c(c(=O)oc2c1)CCC3	.	.	131	.	.
CC(O)c1nc2ccc(Cc3ccc4nc(C(C)O)[nH]c4c3)cc2[nH]1 (configuration not stated)	.	.	45.8	.	.
C[C@H](CO)N1C[C@H](C)[C@@H](CN(C)S(=O)(=O)c2ccc(-c3ccccc3)cc2)OCc2cnnn2CCCC1=O	-	-	-	-	-
COc1cccc(S(=O)(=O)Nc2ccc3c(c2)C(=O)N(C)[C@H]2CC[C@H](CC(=O)O)O[C@H]2CO3)c1	-	.	-	.	.
COc1ccccc1CN1[C@@H](CO)[C@@H](c2ccccc2)C12CN(C(C)=O)C2	-	-	-	-	-
CC(C)Oc1cccc(C(=O)C2CCCN(Cc3ccc(Oc4ncccn4)cc3)C2)c1 (configuration not stated)	43	-	-	-	-
O=C(CSc1ccc2nnc(-c3ccccn3)n2n1)N1CCOCC1	44	.	-	.	-
O=S(=O)(CCN1CCCCC1)CCS(=O)(=O)CCN1CCCCC1	44	.	.	-	-
Cc1ccccc1-c1ccc2c(c1)O[C@@H](CN(C)C(=O)C1CC1)[C@@H](C)CN([C@H](C)CO)S2(=O)=O	-	-	-	-	-
CC(=O)c1cccc(CN2CCN(CC(C)C)C(CCO)C2)c1 (configuration not stated)	.	.	-	.	.
CC1=NN(c2ccccc2)C(=O)/C1=C\C=C\c1ccccc1	-	-	.	-	-
CC(=O)NC[C@@H]1[C@@H](c2ccc(C3=CCCCC3)cc2)[C@@H](CO)N1C(=O)C1CC1	.	-	-	-	-
CCSc1nc2cc(OC)c(OC)cc2c(=O)n1CC	.	.	69	.	.
SMILES	FGF22 binding	SIRT5 block	INS-1E GSIS act	ERAP1 inh	CASP6 VEID inh
COc1ccc(-n2c(O)c(/C=C3\C=Nc4ccccc43)c(=O)[nH]c2=O)cc1	-	38.7	-	-	-
CCCCCCCCOC(=O)C[N+](C)(C)C/C=C(/C)Cl	-	-	-	-	-
COc1ccc(CCNS(=O)(=O)c2ccc(C3CNC(=O)C3)cc2)cc1OC (configuration not stated)	-	-	-	-	-
O=C(NCCN1CCOCC1)/C(=C/c1ccccc1)NC(=O)c1ccccc1	-	-	47	-	-
CCCNC(=O)N1[C@@H](C#N)[C@@H](c2ccc(-c3ccccc3F)cc2)[C@@H]1CO	-	-	-	-	-
CN(Cc1ccccc1)C(=O)c1[nH]cnc1C(=O)Nc1ccc(Br)cc1F	-	18	-	-	-
C/C(Cl)=C\Cn1c(N2CCCC2)nc2c1c(=O)[nH]c(=O)n2C	.	.	49	.	.
CCOC(=O)c1ccc(NC(=S)Nc2cccc(N)n2)cc1	-	-	-	-	-
CCCc1nnc2c(N(C)S(=O)(=O)c3ccc(C)cc3)nc3ccccc3n12	-	-	68	-	-
O=C(C[C@H]1C[C@@H]2c3cc(NC(=O)Nc4ccc(F)cc4)ccc3O[C@@H]2[C@@H](CO)O1)NC1CCCC1	.	.	-	.	.
Cc1cc(CSc2ccccc2)ccc1NC(=O)COc1ccccc1C	44.3	-	-	-	-
COc1ccc(S(=O)(=O)Nc2ccc3c(c2)C(=O)N([C@H](C)CO)C[C@@H](C)[C@@H](CN(C)Cc2ccc(Oc4ccccc4)cc2)O3)cc1	-	30	-	-	-
COc1ccc(Cc2nnc(NC(=O)Cc3cccs3)s2)cc1OC	.	.	153	.	.
Cc1ccc(Cn2ccc(NC(=O)c3noc4c3CCc3ccccc3-4)n2)cc1	.	.	-	.	.
COCCNC(=O)/C(C#N)=C/c1cccc(/C=C(\C#N)C(=O)NCCOC)c1	-	.	-	-	-
CC(C)OC(=O)C1CC(C)(O)C(=O)C(C(=O)OC(C)C)C1c1ccc([N+](=O)[O-])cc1 (configuration not stated)	43	-	-	-	-
CC(C)Cn1c(=O)c2ccccc2n2c(CCC(=O)NC3CCN(Cc4ccccc4)CC3)nnc12	-	-	-	-	-
Cc1cc(C)c(C(=O)COC(=O)c2cccnc2Cl)c(C)c1	43	-	-	-	-
Cc1n(N)c2ccccc2[n+]1CC(=O)c1ccccc1	43	-	-	-	-
COC(=O)C1=C(C)N(Cc2cccc(C(F)(F)F)c2)C(=NCc2ccc(OC)cc2)NC1c1cccc(Cl)c1 (configuration not stated)	.	.	+	-	-
CCCNC(=O)C[C@@H]1C[C@@H]2c3cc(NS(=O)(=O)c4ccc(F)cc4)ccc3O[C@@H]2[C@H](CO)O1	-	-	-	-	-
O=C(N/N=C/c1c[nH]c2ccccc12)c1ccccc1	-	100	-	-	-
O=C(COC(=O)c1ccc(O)cc1)NCC1CCCO1 (configuration not stated)	43.2	-	-	-	-
C[C@H]1CN([C@@H](C)CO)C(=O)c2cc(NC(=O)Cc3cn(C)c4ccccc34)ccc2O[C@H]1CN(C)C	-	-	-	-	-
COc1cc(/C=N/NC(=S)Nc2cccc(C(=O)O)c2)cc(OC)c1OC	-	23.4	-	-	-
